Compounds with a hit are over-represented: about 18% of the library has one in this group of screens.
DT40 TDP1 CPT – DT40-hTDP1 cell growth loss with CPT; Potency, µM (doses to about 46.2 µM), without a hit: top-dose activity change, negative = growth inhibition, usual class: inhibitors; AID 686979; chicken DT40 Tdp1-/-;hTDP1 cells + 20 nM CPT, ATP luminescence, 48 h; 420,000 compounds, 12% hits; further: potency means the concentration at half of the fitted maximal effect; nearly all actives have a fitted effect of over 55% in size
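Chicken DT40 Tdp1-/- cells complemented with human TDP1, 400 cells/well, exposed to compounds plus 20 nM camptothecin for at least 48 h at 37 C; viability read as ATP content by CellTiter-Glo luminescence.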
IL-1B inflam inh – inflammasome signaling inhibition, IL-1 beta readout; AID 743279; activity change, % at 57.5 µM; THP-1 LPS/ATP IL-1B secretion, AlphaLISA, 16 h; active compounds read low; 360,000 compounds, 4.7% hits; in the data active means activity change below about -50%; inconclusive means mostly about -30% to -49%
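Secreted IL-1B measured by AlphaLISA bead assay after 16 h compound exposure of THP-1 cells; compounds (final up to 57.5 uM) added 1 h before LPS (250 ng/mL) and ATP (1.25 mM) stimulation; lower signal means less secretion.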
Six1-Eya2 blk – Six1/Eya2 interaction inhibition; activity change, % (no concentration beside the values); AlphaScreen GST-Six1/His-Eya2 binding, biochemical; active compounds read low; 360,000 compounds, 0.56% hits; Q15475+O00167; AID 651725; in the data active means activity change below about -65%; inconclusive means mostly about -30% to -63%
Target sequence (O00167 whole entry, looked up): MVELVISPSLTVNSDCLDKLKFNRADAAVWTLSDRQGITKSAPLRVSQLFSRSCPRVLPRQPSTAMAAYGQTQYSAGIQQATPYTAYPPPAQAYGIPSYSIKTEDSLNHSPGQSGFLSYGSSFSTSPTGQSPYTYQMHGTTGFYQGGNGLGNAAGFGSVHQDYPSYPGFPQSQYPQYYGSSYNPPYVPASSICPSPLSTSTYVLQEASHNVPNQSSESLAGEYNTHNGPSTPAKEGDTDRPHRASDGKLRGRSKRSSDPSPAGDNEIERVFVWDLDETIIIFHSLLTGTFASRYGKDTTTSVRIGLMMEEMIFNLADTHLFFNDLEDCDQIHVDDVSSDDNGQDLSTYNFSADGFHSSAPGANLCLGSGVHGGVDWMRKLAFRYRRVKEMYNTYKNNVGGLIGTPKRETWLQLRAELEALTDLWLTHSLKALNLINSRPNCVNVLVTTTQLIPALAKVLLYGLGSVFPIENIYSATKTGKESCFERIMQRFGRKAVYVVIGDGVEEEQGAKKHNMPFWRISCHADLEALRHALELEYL
Target sequence (Q15475 whole entry, looked up): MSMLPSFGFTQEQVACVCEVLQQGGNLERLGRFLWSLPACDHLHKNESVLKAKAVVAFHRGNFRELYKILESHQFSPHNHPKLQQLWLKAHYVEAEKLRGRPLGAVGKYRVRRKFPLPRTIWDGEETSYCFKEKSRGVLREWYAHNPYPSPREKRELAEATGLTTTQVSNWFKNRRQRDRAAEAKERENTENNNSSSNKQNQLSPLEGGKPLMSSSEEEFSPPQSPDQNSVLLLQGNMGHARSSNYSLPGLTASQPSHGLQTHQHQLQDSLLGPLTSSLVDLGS
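Six1/Eya2 binding was read as AlphaScreen signal after compounds were pinned into GST-Six1 plus His-tagged Eya2 (5X stock 250/500 nM) in pH 8.0 Tris/NaCl/TCEP buffer, beads added, then incubated 1 h, 37 C, dark.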
TDP1 inh – TDP1 (human) enzyme inhibition; recombinant TDP1, AlphaScreen DNA substrate cleavage; Potency, µM (series often up to 130 µM), for the others: at the top dose activity change, negative = inhibition, most hits filed as inhibitors; 350,000 compounds, 0.28% hits; further: potency means the concentration at half of the fitted maximal effect; nearly all actives have a fitted effect of over 40% in size
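Signal: AlphaScreen proximity between streptavidin donor and anti-FITC acceptor beads on intact substrate. Reaction: Tdp1 1 nM, substrate 15 nM final, 5 min RT after 15 min compound preincubation.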
CtBP-E1A blk – CtBP/E1A binding inhibition. AlphaScreen GST-E1A/His-CtBP binding, 1536-well; active compounds read low. activity change, % (no concentration beside the values). 340,000 compounds, 0.49% hits; in the data active means activity change below about -65%; inconclusive means mostly about -30% to -63%
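GST-E1A and His-tagged CtBP (125 nM each as 5X stock) were preincubated with pin-transferred compound for 2 h at 37 °C in the dark, then glutathione donor and nickel acceptor beads were added for 1 h before AlphaScreen reading.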
DT40 TDP1 no CPT – qHTS for Inhibitors of human tyrosyl-DNA phosphodiesterase 1 (TDP1): qHTS in cells in absence of CPT. DT40 Tdp1-/- hTDP1 cells, no CPT, ATP luminescence, 48 h. Potency, µM (top dose mostly 46.2 µM), inactives show at the highest dose activity change, negative = growth inhibition, most hits filed as inhibitors. 420,000 compounds, 15% hits. AID 686978, 2013; further: potency means the concentration at half of the fitted maximal effect; nearly all actives have a fitted effect of over 55% in size
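Chicken DT40 Tdp1-/- cells complemented with human TDP1, screened without camptothecin (DMSO vehicle only), 400 cells/well. Compounds pin-transferred, cells incubated at 37 °C for at least 48 hr. Growth read as ATP-dependent luminescence (CellTiter-Glo, 30 min at RT).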
Active calls of the source: *; ! = not active in a repeat; [ ] = remark or other dose. Unless noted, the call rests on the fitted dose curve; in most records, active means well fitted curve in the direction sought with a large enough effect; inconclusive means small, poorly fitted or top-dose-only effect, or another doubt; inactive means no such curve, though single readings can be large; an effect the other way counts as inactive or inconclusive. On the % scale 0 is the no-effect control and ±100 the full control effect.

Screening Cc1ccc(OCc2cc(=O)n3c(-c4ccccc4)csc3n2)cc1 returned DT40 TDP1 CPT -11.4%, TDP1 inh 3.8% and DT40 TDP1 no CPT -2.2%.
Cc1ccc(Cn2ccnc2SCC(=O)Nc2nnc(C)s2)cc1 was read as DT40 TDP1 CPT -4.3%, TDP1 inh 2.7% and DT40 TDP1 no CPT -0.9%.
For O=C(Cc1ccc(Cl)c(Cl)c1)Nc1cccc(S(=O)(=O)N2CCOCC2)c1 the results were DT40 TDP1 CPT inconclusive, IL-1B inflam inh -80.3*, Six1-Eya2 blk 0.9, TDP1 inh -7.0%, CtBP-E1A blk -4.6 and DT40 TDP1 no CPT inconclusive.
`CCOc1ccc(NC(=O)CC2SC(=O)N(c3ccccc3)C2=O)cc1` (configuration not stated) gave DT40 TDP1 CPT 1.16µM*, IL-1B inflam inh -2.1, Six1-Eya2 blk -5.3, TDP1 inh 0.0%, CtBP-E1A blk 5.5 and DT40 TDP1 no CPT 2.91µM*.
Cc1ccc2c(CC(=O)NCc3ccccc3)coc2c1C was read as DT40 TDP1 CPT 4.11µM*, TDP1 inh 6.1% and DT40 TDP1 no CPT 3.26µM*.
COc1cccc(Nc2nc(C(N)COCc3ccccc3)cs2)n1 (configuration not stated) was read as DT40 TDP1 CPT inconclusive, Six1-Eya2 blk -28.4, CtBP-E1A blk inconclusive and DT40 TDP1 no CPT inconclusive.
For O=C(COC(=O)c1ccccc1C(=O)c1ccccc1)NCCc1ccc(Cl)cc1Cl the results were DT40 TDP1 CPT inconclusive, IL-1B inflam inh -85.3*, Six1-Eya2 blk 0.0, TDP1 inh 3.0%, CtBP-E1A blk -28.0 and DT40 TDP1 no CPT 20.6µM*.
For O=[N+]([O-])c1cc([N+](=O)[O-])c2c(=Nc3ccccc3)n(-c3ccccc3)n(O)c2c1 the results were DT40 TDP1 CPT 3.26µM*, IL-1B inflam inh -25.0, Six1-Eya2 blk inconclusive, TDP1 inh 8.9%, CtBP-E1A blk -12.1 and DT40 TDP1 no CPT 10.3µM*.
Cc1onc(-c2c(F)cccc2Cl)c1C(=O)Oc1ccccc1 was read as DT40 TDP1 CPT inconclusive, IL-1B inflam inh 13.3, Six1-Eya2 blk 13.2, CtBP-E1A blk 21.5 and DT40 TDP1 no CPT 13µM*.
`COc1ccc(/C=N/Nc2nc(N3CCCC3)nc(N3CCCC3)n2)c(OC)c1OC` gave DT40 TDP1 CPT -3.1%, IL-1B inflam inh 21.2, Six1-Eya2 blk -1.8, TDP1 inh -2.7%, CtBP-E1A blk -8.2 and DT40 TDP1 no CPT -8.2%.
CC1(C)S[C@@H]2[C@H](NC(=O)[C@H](N)c3ccccc3)C(=O)N2[C@H]1C(=O)O was read as DT40 TDP1 CPT 4.7%, IL-1B inflam inh 25.9, Six1-Eya2 blk -15.6, TDP1 inh 22.4µM*!, CtBP-E1A blk 3.5 and DT40 TDP1 no CPT 6.8%.
COc1cc(NC(=O)c2sc3nc(C)nc(N4CCOCC4)c3c2C)cc(OC)c1OC was read as DT40 TDP1 CPT 20.6µM*, IL-1B inflam inh inconclusive, Six1-Eya2 blk -3.7, TDP1 inh 3.0%, CtBP-E1A blk 2.9 and DT40 TDP1 no CPT 11.6µM*.
Screening O=C(NC1CCN(Cc2ccccc2Cl)CC1)c1ccccc1 returned DT40 TDP1 CPT -23.9%, IL-1B inflam inh 2.3, Six1-Eya2 blk 5.7, CtBP-E1A blk -8.7 and DT40 TDP1 no CPT inconclusive.
For CCC(c1nnnn1Cc1ccco1)N(Cc1cc2cc(C)cc(C)c2[nH]c1=O)CC1CCCO1 (configuration not stated) the results were DT40 TDP1 CPT 14.6µM*, IL-1B inflam inh -23.9, Six1-Eya2 blk 4.0, TDP1 inh 0.5%, CtBP-E1A blk -4.7 and DT40 TDP1 no CPT 18.4µM*.
Screening COc1ccc(CN2C(=NC(=O)c3ccccc3)SC3CS(=O)(=O)CC32)cc1OC (configuration not stated) returned DT40 TDP1 CPT 0.1%, IL-1B inflam inh -56.7*, Six1-Eya2 blk -1.1, TDP1 inh 2.6%, CtBP-E1A blk 6.1 and DT40 TDP1 no CPT 4.2%.
`CC(=O)N(C)C1(c2nnnn2CCOC(=O)Nc2ccc(Cl)cc2)CCCCC1` gave DT40 TDP1 CPT -7.1%, IL-1B inflam inh 9.6, Six1-Eya2 blk 10.3, TDP1 inh -1.1%, CtBP-E1A blk -5.6 and DT40 TDP1 no CPT -15.8%.
`C=CC[n+]1c(-c2ccc(OC)c(OC)c2)csc1NNC(=O)Nc1ccccc1` gave DT40 TDP1 CPT 7.31µM*, IL-1B inflam inh -74.6*, Six1-Eya2 blk -22.5, TDP1 inh 7.4%, CtBP-E1A blk -18.5 and DT40 TDP1 no CPT 6.51µM*.
`CCCn1c(=O)c2ccccc2n2c(SCC(N)=O)nnc12` gave DT40 TDP1 CPT 21.5%, IL-1B inflam inh -11.2, Six1-Eya2 blk -3.8, CtBP-E1A blk -11.1 and DT40 TDP1 no CPT -10.8%.
`COc1ccc(CCC(=O)Nc2cccc(S(=O)(=O)N3CCOCC3)c2)cc1OC` gave DT40 TDP1 CPT 14.6µM*, IL-1B inflam inh -10.6, Six1-Eya2 blk -2.7, TDP1 inh -2.9%, CtBP-E1A blk 7.8 and DT40 TDP1 no CPT inconclusive.
For CCOc1ccc(C(=O)Nc2cc3c(cc2N2CCCC2)n(CC)c(=O)n3CC)cc1OCC the results were DT40 TDP1 CPT inconclusive, IL-1B inflam inh 15.0, Six1-Eya2 blk -0.2, TDP1 inh 9.7%, CtBP-E1A blk -5.1 and DT40 TDP1 no CPT inconclusive.
CC(C)CC(=O)NC(=S)Nc1ccc(S(=O)(=O)N2CCCC2)cc1 was read as DT40 TDP1 CPT inconclusive, IL-1B inflam inh 2.2, Six1-Eya2 blk -1.0, TDP1 inh -3.7% and DT40 TDP1 no CPT inconclusive.
`N#CCCn1c(=O)c(-c2cccs2)nc2cnc(N3CCNCC3)nc21` gave DT40 TDP1 CPT inconclusive and DT40 TDP1 no CPT 3.66µM*.
`Cc1cc(C)cc(NC(=S)NCc2ccc3c(c2)OCO3)c1` gave DT40 TDP1 CPT inconclusive, IL-1B inflam inh 8.5, Six1-Eya2 blk -20.6, CtBP-E1A blk -12.0 and DT40 TDP1 no CPT inconclusive.
Screening COc1ccccc1C(=O)NNC(=O)Cc1ccccc1 returned DT40 TDP1 CPT -4.8%, IL-1B inflam inh 18.1, Six1-Eya2 blk 7.9, TDP1 inh 0.5%[0.0935 µM], CtBP-E1A blk 7.0 and DT40 TDP1 no CPT -6.1%.
Screening Cc1c(NC(=O)CCC(=O)N2CCCCC2)c(=O)n(-c2ccccc2)n1C returned DT40 TDP1 CPT 16.1%, IL-1B inflam inh 12.1, Six1-Eya2 blk 3.9, TDP1 inh 1.9%, CtBP-E1A blk 4.4 and DT40 TDP1 no CPT -26.9%.
`Cc1cccc2sc(NC(=O)CN3C(=O)NC4(CCCC4)C3=O)nc12` gave DT40 TDP1 CPT inconclusive, IL-1B inflam inh -0.4, Six1-Eya2 blk -2.0, TDP1 inh 2.6%[56.1 µM], CtBP-E1A blk 3.3 and DT40 TDP1 no CPT -4.0%.

Assay outcomes (PubChem BioAssay)
